This is part of a sample that, as a whole, favours compounds with a hit. Of some 83,000 tested, about 20% had one in any assay.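 For each line, cells grew in 96-well plates with the test compound present at a single concentration for 48 hours.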 Calls of active or inactive are those of the source. The calls were made as follows: active = growth percent below 10; inactive = the rest.
What was measured:
Assay in all cases: NCI-60 one-dose screen, 48 h (100 = growth as untreated, 0 = no growth, -100 = all killed)
Conditions in all cases: 10 µM unless noted
SR leukemia = tested on: SR leukemia
RPMI-8226 leukemia = tested on: RPMI-8226 leukemia
OVCAR-8 ovarian = tested on: OVCAR-8 ovarian
OVCAR-5 ovarian = tested on: OVCAR-5 ovarian
OVCAR-4 ovarian = tested on: OVCAR-4 ovarian
SK-OV-3 ovarian = tested on: SK-OV-3 ovarian
IGROV1 ovarian = tested on: IGROV1 ovarian
OVCAR-3 ovarian = tested on: OVCAR-3 ovarian
HS 578T breast = tested on: HS 578T breast
NCI/ADR-RES ovarian = tested on: NCI/ADR-RES ovarian

Measured: growth

Clc1ccc2c(NCCNc3nc(-c4ccccc4)cc(-c4ccccc4)n3)ccnc2c1
inactive: SK-OV-3 ovarian 83.6%
active: SR leukemia -19.4% | RPMI-8226 leukemia -34.4% | OVCAR-8 ovarian -70.6% | OVCAR-5 ovarian -79.7% | OVCAR-4 ovarian -66.4% | IGROV1 ovarian -83.1% | OVCAR-3 ovarian -85.6% | HS 578T breast -17.2% | NCI/ADR-RES ovarian -41.8%

N#Cc1cnc2cc(OC[C@@H](O)CO)c(NC(=O)C3CCCC3)cc2c1Nc1ccc(OCc2cccc(F)c2)c(Cl)c1
active: RPMI-8226 leukemia -13.5% | OVCAR-8 ovarian -13.6% | OVCAR-4 ovarian -74.8% | IGROV1 ovarian 4.22% | OVCAR-3 ovarian -82% | HS 578T breast -32.2%
inactive: SR leukemia 13.4% | OVCAR-5 ovarian 86.1% | SK-OV-3 ovarian 27% | NCI/ADR-RES ovarian 63.3%

COc1ccc(-c2n/c(=C\c3c(O)[nH]c4ccc(OC)cc34)cc3c2=Nc2ccccc2-3)cc1
active: SR leukemia 7.13% | RPMI-8226 leukemia -38.5% | OVCAR-4 ovarian -42.1% | OVCAR-3 ovarian -57.5% | NCI/ADR-RES ovarian 4.41%
inactive: OVCAR-8 ovarian 11.8% | OVCAR-5 ovarian 135% | SK-OV-3 ovarian 114% | IGROV1 ovarian 98.3% | HS 578T breast 26.1%

Cc1ccc(Cc2cnc(NC(=O)/C=C/c3cccc(C)c3)s2)cc1
inactive: SR leukemia 13.2% | OVCAR-8 ovarian 21% | OVCAR-5 ovarian 20.9% | OVCAR-4 ovarian 12.9% | SK-OV-3 ovarian 15.7% | IGROV1 ovarian 18.3%
active: RPMI-8226 leukemia 3.37% | OVCAR-3 ovarian -41.4% | HS 578T breast 6.83% | NCI/ADR-RES ovarian -36.5%

Cc1csc(Nc2nc(-c3cccc(Br)c3)nc(C(Cl)(Cl)Cl)n2)n1
inactive: SR leukemia 67.7% | RPMI-8226 leukemia 35.8% | OVCAR-8 ovarian 75.6% | OVCAR-5 ovarian 69.9% | OVCAR-4 ovarian 76.8% | SK-OV-3 ovarian 76.1% | IGROV1 ovarian 91.9% | OVCAR-3 ovarian 14.9% | HS 578T breast 59.6% | NCI/ADR-RES ovarian 60.4%

Cc1cc(N2CCCCC2)nc(N(CCCNc2ccnc3cc(Cl)ccc23)Cc2ccco2)n1
active: SR leukemia -20.6% | RPMI-8226 leukemia -35.3% | IGROV1 ovarian 4.05% | NCI/ADR-RES ovarian 4.38%
inactive: OVCAR-8 ovarian 42.5% | OVCAR-5 ovarian 41.5% | OVCAR-4 ovarian 39.8% | SK-OV-3 ovarian 57.4% | OVCAR-3 ovarian 21% | HS 578T breast 61.3%

Nc1nc2c3ccncc3cc(-c3cccc(Cl)c3)c2c2cnccc12
active: SR leukemia 9.04% | RPMI-8226 leukemia 5.57%
inactive: OVCAR-8 ovarian 24.1% | OVCAR-5 ovarian 61.2% | OVCAR-4 ovarian 65.6% | SK-OV-3 ovarian 61.9% | IGROV1 ovarian 59% | OVCAR-3 ovarian 54.6% | HS 578T breast 35.5% | NCI/ADR-RES ovarian 30.6%

C=C1C(=O)O[C@H]2[C@H]1CC/C(COC(=O)NCc1cc3ccccc3[nH]1)=C\CC[C@@]1(C)O[C@@H]21
inactive: OVCAR-5 ovarian 26.2% | SK-OV-3 ovarian 86.7% | HS 578T breast 79.3% | NCI/ADR-RES ovarian 71.4%
active: SR leukemia -2.88% | RPMI-8226 leukemia -32.8% | OVCAR-8 ovarian 6.1% | OVCAR-4 ovarian -0.221% | IGROV1 ovarian -20.5% | OVCAR-3 ovarian -54.4%

CC1(C)NC2=C(C(Nc3cccnc3)N1)C(c1ccc([N+](=O)[O-])cc1)C(C(=O)c1ccc(N=[N+]=[N-])cc1)O2 (stereo not given)
inactive: SR leukemia 102% | RPMI-8226 leukemia 115% | OVCAR-8 ovarian 101% | OVCAR-5 ovarian 97.6% | OVCAR-4 ovarian 117% | SK-OV-3 ovarian 108% | IGROV1 ovarian 104% | OVCAR-3 ovarian 110% | HS 578T breast 102% | NCI/ADR-RES ovarian 109%

COc1cc2ncnc(Nc3ccc(Oc4ccnc(C)c4)c(C)c3)c2cc1NC(=O)CC1CCSS1 (stereo not given)
inactive: OVCAR-8 ovarian 25.4% | OVCAR-5 ovarian 45.2% | IGROV1 ovarian 20.6% | NCI/ADR-RES ovarian 31.9%
active: SR leukemia -37.6% | RPMI-8226 leukemia -18.6% | OVCAR-4 ovarian 6.57% | SK-OV-3 ovarian -86.9% | OVCAR-3 ovarian -81.4% | HS 578T breast -7.37%

CC1(C)CC[C@]2(C(=O)Nc3ccccn3)CC[C@]3(C)C(=CC[C@@H]4[C@@]5(C)C/C(=C/c6ccncc6)C(=O)C(C)(C)[C@@H]5CC[C@]43C)[C@@H]2C1
inactive: OVCAR-8 ovarian 41.5% | OVCAR-5 ovarian 75.5% | OVCAR-4 ovarian 17.1% | SK-OV-3 ovarian 71.8% | IGROV1 ovarian 50.6% | OVCAR-3 ovarian 12.6% | HS 578T breast 56.7% | NCI/ADR-RES ovarian 51.3%
active: SR leukemia 8.26% | RPMI-8226 leukemia -0.291%

Nc1c(C(=O)Nc2c(Cl)cccc2Cl)sc2nc3c(cc12)CCCC3
inactive: SR leukemia 12% | RPMI-8226 leukemia 93.4% | OVCAR-8 ovarian 84.9% | OVCAR-5 ovarian 105% | OVCAR-4 ovarian 89.9% | SK-OV-3 ovarian 83.3% | IGROV1 ovarian 79.5% | OVCAR-3 ovarian 64% | HS 578T breast 82.3% | NCI/ADR-RES ovarian 60.8%

COc1ccc(C2CC(=O)c3c(nc4ccc(Cl)cc4c3N)C2)cc1 (stereo not given)
inactive: SR leukemia 88.7% | RPMI-8226 leukemia 103% | OVCAR-8 ovarian 107% | OVCAR-5 ovarian 95.4% | OVCAR-4 ovarian 102% | SK-OV-3 ovarian 117% | IGROV1 ovarian 99.7% | OVCAR-3 ovarian 112% | HS 578T breast 115% | NCI/ADR-RES ovarian 105%

— PubChem BioAssay (NCI)
